Bioassay records (PubChem BioAssay)
Shn3 inh set2 = reduction of Shn3 3'UTR firefly luciferase signal, primary screen, Schnurri-3 inhibitor project, cell-based, Clone20 osteoblasts, set 2. Clone20 osteoblast Shn3 3'UTR firefly luciferase, 24 h. inhibition, % at 12.5 µM. 0.52% of 360,000 active. AID 588674, 2011;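 active means mean inhibition of at least 75% with every replicate also reaching 75%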;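 further: 0% = median of neutral control wells and 100% = pilot-screen positive control compound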
Peg3 promoter = Peg3 promoter-driven luciferase inhibitors, primary screen, cell-based, HeLa, luciferase luminescence; AID 588405, 2011; HeLa PEG-Prom luciferase reporter, overnight; inhibition, % at 20 µM; 1.7% of 360,000 active;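 active means inhibition of at least 50% at 20 µM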
EBV LMP1 NFkB = EBV LMP1-driven NF-kappaB luciferase reporter inhibitors, primary screen, cell-based, luminescence, single point. LMP1-induced NF-kappaB luciferase reporter cells. inhibition, % at 12.5 µM. 0.69% of 350,000 active. AID 504558, 2011; in the data active means inhibition above about 41%;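 further: 0% = neutral control wells and 100% = reference inhibitor control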
KKLEB tox = cytotoxicity in KKLEB CF airway cells, primary screen, cytotoxicity control for CF NF-kB inhibitor project, cell-based, uHTS, fluorescence assay plates. AID 602141, 2011. activity change (cytotoxicity), % at 5 µM. KKLEB CF airway cells viability, ATPlite luminescence, overnight; hits give low values; cells stimulated with P. aeruginosa culture filtrate. 0.36% of 360,000 active;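 active means corrected activity change at or below -50% at 5 µM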
CF NFkB inh = inhibitors of PAF-induced NF-kB signaling, primary screen, cell-based, GFP fluorescence, uHTS. KKLEB NF-kB-GFP reporter, GFP fluorescence overnight. inhibition, % at 5 µM. 0.86% of 360,000 active;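 active means at least 50% inhibition at 5 µM, scaled per plate between neutral and stimulator controls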;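 further: PAF is a Pseudomonas aeruginosa culture filtrate used as stimulus; plate controls were PAF-stimulated DMSO wells for no effect and unstimulated DMSO wells for full effect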
MITF TRPM1 inh = inhibitors of MITF-dependent TRPM1 promoter reporter, primary screen, cell-based, SK-MEL-5, single point, luciferase; 0.83% of 330,000 active; SK-MEL-5 TRPM1 promoter luciferase, 24 h; AID 488899, 2010; inhibition, % at 12.5 µM;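 active means mean inhibition across replicates of 60% or more, whatever share of single replicates reaches that level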
An asterisk follows results filed as active; ? = inconclusive; · = not tested or not shown. Shown are actives, neighbours in structure and some others; about 2.9% of the full set was active somewhere.

SMILES | Shn3 inh set2 | Peg3 promoter | EBV LMP1 NFkB | KKLEB tox | CF NFkB inh | MITF TRPM1 inh
CC1CCCCC1NC(=O)NC(=O)CCl (stereo not drawn) | 7 | 55* | 0 | -5 | 11 | ·
CCOc1cc(/C=N/NC(=O)C(N)=O)cc(Br)c1O | -13 | -2 | -4 | -6 | -3 | 0
O=C(C[C@H]1C/C=C\CC[C@H](Cc2ccc(F)cc2)C(=O)O[C@@H](c2ccccc2)CNC1=O)N[C@H](CO)Cc1ccccc1 | -20 | 12 | 1 | -7 | 4 | 3
CC(C)N1CCC(C)(C(=O)Nc2cc(-c3ccccc3)nn2C)C1 (stereo not drawn) | -7 | -12 | · | -4 | -5 | ·
CCc1cc(C(=O)Nc2ncccc2O)sc1C | -15 | -16 | 47* | 17 | -37 | -4
COc1ccccc1-c1oc2ccccc2c1C#CC1(O)CCCCC1 | -9 | 5 | -16 | -1 | 0 | -10
c1ccc2nc(-c3ccc(N4CCOCC4)cc3)ccc2c1 | 55 | 32 | 66* | -46 | -20 | 54
Cc1cccc2cc3c(N)c(C(=O)Nc4ccc(N5CCOCC5)cc4)sc3nc12 | 57 | 56* | 10 | -31 | -60 | 3
CCOc1ccc(/C=N/n2cnnc2)cc1 | -16 | 13 | 4 | 9 | 3 | 2
CC(=O)c1c(C)oc2ccc(N(C(C)=O)S(=O)(=O)c3ccc(Br)cc3)cc12 | 31 | 47 | 11 | -12 | 10 | 4
CC(=O)N(Cc1ccc(F)cc1)C1=C(NCc2ccccc2)C(=O)c2ccccc2C1=O | 83 | 110* | 53* | -53* | 92* | 98*
COCCCNc1nc2cc(OC)c(OC)cc2c2nc(-c3ccccc3)nn12 | -3 | 54* | 10 | 5 | -42 | -12
CC(C)N1C(=O)NC2NC(=O)N(C(C)C)C21 (stereo not drawn) | 3 | -5 | · | -7 | 6 | ·
CC1C/C(=C/c2ccccn2)C(=O)/C(=C/c2ccccn2)C1 (stereo not drawn) | 95* | 100* | 90* | -62* | 86* | 100*
Cc1ccc(/C=C2\S/C(=N/S(=O)(=O)c3cccs3)NC2=O)cc1 | -22 | 18 | -6 | 2 | 15 | -6
FC(F)(F)c1cc(N2CCNCC2)c2ccccc2n1 | 19 | 8 | 15 | -10 | 10 | 6
Cc1ccc(C(=O)N2[C@@H]3CN(C)C(=O)[C@@]2(Cc2ccccc2)[C@H]2C(=O)N(C)C(=O)[C@@H]32)cc1 | -22 | -8 | 5 | -18 | -7 | -3
CC1CC2c3cccc(C(=O)O)c3C(=O)N2c2ccc(Cl)cc21 (stereo not drawn) | 0 | -1 | 8 | 11 | -8 | 14
CCc1ccc(/C=C2\SC(=S)N(CCCC(=O)N(CCO)c3ccccc3)C2=O)cc1 | 8 | 76* | 10 | -17 | 20 | ·
C/C(=N\Nc1nc2ccccc2[nH]1)c1ccc(C)o1 | -52 | -221 | -20 | -17 | -2 | -3
CNc1ccc(-c2cccc([N+](=O)[O-])c2)cn1 | -8 | -51 | · | 2 | -18 | ·
CCCCCC[N+](C)(C)CCSSCC[N+](C)(C)CCCCCC | -6 | -8 | -5 | -10 | -16 | -2
CC1(C)OC(C(O)(c2ccccc2)c2ccccc2)[C@@H](C(O)(c2ccccc2)c2ccccc2)O1 (stereo partly drawn) | 28 | 64* | -8 | 6 | 32 | 7
O=C1C=C(Nc2ccccc2)C(=O)c2ccccc21 | -67 | -189 | -23 | -8 | 60* | 49
Cc1ccc(C(=O)Nc2nc(-c3ccccn3)cs2)cc1S(=O)(=O)N1CCOCC1 | 90* | 37 | 34 | -7 | 8 | 54
SMILES | Shn3 inh set2 | Peg3 promoter | EBV LMP1 NFkB | KKLEB tox | CF NFkB inh | MITF TRPM1 inh
COc1ccc(CCN2C(=O)CSC2=S)cc1OC | 0 | 60* | 26 | -11 | 16 | 15
COC(=O)c1cccc(NC(=O)CCN2C(=O)NC(C)(C)C2=O)c1 | -22 | 1 | 0 | 2 | 10 | ·
COc1ccccc1CN(C)C[C@@H]1OCc2cnnn2CCCC(=O)N([C@H](C)CO)C[C@H]1C | -8 | -1 | 1 | 3 | 14 | ·
COc1ccc(NC(=O)c2cc([N+](=O)[O-])ccc2O)cc1 | 66 | 83* | 75* | 6 | 37 | 84*
Cc1nc(NC(=O)/C=C/c2ccccc2)n[nH]1 | -19 | 92* | -45 | -4 | 44 | ?
Cc1ccc(CCNC(=O)CCc2nc3ccccc3[nH]2)cc1 | 5 | 7 | 57* | -1 | 21 | -8
CCOC1=C2[C@H](c3ccc(Cl)cc3)N(S(=O)(=O)c3ccc(C)cc3)C[C@H]2n2c(=O)n(-c3ccccc3)c(=O)n2C1 | -2 | -12 | · | -7 | -12 | ·
CCn1ccc(=N)cc1 | 9 | 13 | 4 | 6 | -2 | -2
N#Cc1cccc(C(Br)S(=O)(=O)c2ccccc2)c1 (stereo not drawn) | 5 | -5 | -2 | -4 | 15 | ·
CC(C)C[C@@H](CNCC(=O)[C@H](Cc1ccccc1)NC(=O)c1[nH]cnc1C(=O)N[C@@H](C)CN)NC(=O)c1nc[nH]c1C(=O)N[C@@H](C)C(=O)O | -12 | -4 | 0 | 12 | -2 | -3
CCc1cc2c(=O)[nH]c(-c3ccccn3)nc2s1 | 54 | 96* | 32 | 3 | -27 | 32
CCC(NC(C)C)C(O)c1ccc(O)c2[nH]c(=O)ccc12 (stereo not drawn) | 10 | 7 | 74* | 14 | 7 | -1
CC(Cc1cccs1)NC(=O)Nc1ccc(F)cc1 (stereo not drawn) | 89* | -72 | -15 | 3 | 4 | -16
CCCCCCCn1ccc(=N)cc1 | 85 | -26 | 93* | 0 | 5 | 37
CCC1CCCCN1C(=O)c1cc(COc2ccc3ncccc3c2)on1 (stereo not drawn) | 88* | 3 | -7 | -2 | 26 | 10
O=S(=O)(N(Cc1ccccc1)[C@H](CO)Cc1ccccc1)N(Cc1ccccc1)[C@H](CO)Cc1ccccc1 | 14 | -6 | 7 | -23 | 30 | 10
CCCCN1C(=O)C(CC(=O)NCCN2CCOCC2)CC(C(=O)N(C(C)C)C(C)C)=C1C (stereo not drawn) | 48 | -7 | -12 | -5 | -6 | ·
